“And” between values parts separate entries of the source, which are not always exact repeats. Equal entries are not always repeated. Results filed as inconclusive are left out. A number with no mark means an inactive call. The source made the active and inactive calls. Calls come from the whole dose curve; as a rule, active = well fitted inhibition curve with a large enough effect in the repeat runs; inconclusive = weak or mixed curves, or effect the other way; inactive = no such curve, though single readings can be large or run the other way.
Biological target: Nuclear receptor subfamily 1 group I member 3 (Homo sapiens) (UniProt Q14994)
Sequence (Q14994 whole entry, looked up): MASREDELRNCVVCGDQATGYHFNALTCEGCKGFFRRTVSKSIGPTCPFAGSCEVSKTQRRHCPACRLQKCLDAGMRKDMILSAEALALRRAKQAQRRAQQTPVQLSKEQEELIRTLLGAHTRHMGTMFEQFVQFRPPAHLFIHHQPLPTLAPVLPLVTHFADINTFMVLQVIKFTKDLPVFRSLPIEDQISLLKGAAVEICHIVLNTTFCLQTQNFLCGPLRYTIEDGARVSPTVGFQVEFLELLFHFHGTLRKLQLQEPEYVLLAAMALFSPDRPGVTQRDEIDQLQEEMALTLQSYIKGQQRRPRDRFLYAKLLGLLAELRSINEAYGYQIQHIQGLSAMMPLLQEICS
Experiment: qHTS assay to identify small molecule antagonists of the constitutive androstane receptor (CAR) signaling pathway (AID 1224838);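 note: HepG2 cells stably expressing hCAR with CYP2B6 luciferase reporter stimulated by CITCO; nearly all actives have a fitted effect of over 40% in size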
Conditions: HepG2-CYP2B6-hCAR luciferase, CITCO-stimulated, 24 h; series mostly up to 92.4 µM; activity, negative = inhibition: at the top concentration
Text: U.S. Tox21 Program National Center for Advancing Translational Sciences [NCATS] NIH Chemical Genomics Center [NCGC] U.S. Environmental Protection Agency [EPA] National Institutes of Environmental Health Sciences [NIEHS] National Toxicology Program [NTP] U.S. Food and Drug Administration [FDA] Tox21 Assay Overview: The constitutive androstane receptor (CAR) is a nuclear receptor which regulates multiple drug metabolizing enzymes (DMEs) and transporters. Activating CAR will generally increase the transcription and subsequent translation of CYP2B6 and CYP3A4. These two DMEs represent about 50% of the drug metabolizing potential in the body. When CAR is deactivated, the metabolizing potential in the body will decrease, subsequently increasing the toxicity in the body or lowering the therapeutic potential of a pro-drug. Recently, there have also been studies performed indicating CARs role in energy metabolism and cancer therapy. Therefore, inhibiting CARs activity could have a potential effect on diabetes and cancer. Identifying environmental toxins and compounds which modulate CAR, through the use of the Tox21 10K compound collection, will be an important step in determining the toxicity and potential therapeutic effects these factors will have on the human body.
Tox21 Assay Protocol Summary: A double-stable (hCAR and CYP2B6-2.2kb) transfected cell line, derived from human hepatoma (HepG2) cells, was utilized for the duration of the quantitative high-throughput screens. The HepG2-CYP2B6-hCAR cells suspended in DMEM culture medium supplemented with 10% FBS, 5 ug/mL blasticidin, 0.5 mg/mL geneticin, 100 U/mL penicillin and 100 ug/mL streptomycin were dispensed at 2500 cells/4 uL/well in 1536-well white solid bottom plates using a Multidrop Combi. After the assay plates were incubated at 37 C/5% CO2 for 4 hrs, 23 nL of compounds at 15 concentrations (from 5-48 columns) or positive control (from 1 to 4 columns) were transferred to the assay plates using a Pintool station. One uL of CITCO, was added using a Flying Reagent Dispenser to generate a final concentration of 50 nM CITCO inside each well. After a 24 hr incubation period at 37 C/5% CO2, four uL of ONE-Glo reagent was added into the assay plates using a Flying Reagent Dispenser. After a 30 min incubation period at room temperature, the luminescence intensity in the assay plates was measured using a ViewLux plate reader.
% is set by controls: 0 for no effect and ±100 for the full control effect; potency is the fitted concentration of half-maximal effect.

With `COP(=S)(NC(C)C)Oc1ccc(C)cc1[N+](=O)[O-]` (stereo not given) as the compound, how does the “activity, negative = inhibition” value read?
The value was 86.1%.

With `COP(=S)(OC)Oc1nc(Cl)c(Cl)cc1Cl` as the compound, how does the “activity, negative = inhibition” value read?
Its value is 49.1%.

`C#CCC1=C(C)C(OC(=O)C2C(C=C(C)C)C2(C)C)CC1=O` (stereo not given) was tested. Which “activity, negative = inhibition” value did it give?
Its value is 131%.

How did the “activity, negative = inhibition” value turn out when `CCOP(=S)(OCC)Oc1cc(C)nc(N(CC)CC)n1` was run?
The value was 146%.

For `BrCCCBr`, which “activity, negative = inhibition” value is on record?
Its value is 15.4%.

How did the “activity, negative = inhibition” value turn out when `COc1ccc(Cc2nccc3cc(OC)c(OC)cc23)cc1OC` was run?
Its value is 61.8% [at 42.5 µM].

`CNC(=O)/C=C(\C)OP(=O)(OC)OC` was tested. Which “activity, negative = inhibition” value did it give?
Its value is -0.562%.

For `Oc1ccc([C@H]2CNCc3c2ccc(O)c3O)cc1O`, which “activity, negative = inhibition” value is on record?
Its value is -5.74% [at 42.5 µM].

With `CC(C)N(C(=O)CCl)c1ccccc1` as the compound, how does the Potency read?
The Potency was 54.5 µM (active) and 38.6 µM (active).

Which “activity, negative = inhibition” value does the source give for `CCOC(=O)CCN(SN(C)C(=O)Oc1cccc2c1OC(C)(C)C2)C(C)C` here?
Its value is 119%.

With `COc1cnc(OC)n2nc(NS(=O)(=O)c3c(OCC(F)F)cccc3C(F)(F)F)nc12` as the compound, how does the “activity, negative = inhibition” value read?
Its value is -12.1%.

For `CNC(=O)Oc1cc(C)cc(C(C)C)c1`, which “activity, negative = inhibition” value is on record?
Its value is 8.26%.

For `O=C(NC(=O)c1c(F)cccc1F)Nc1ccc(Oc2ccc(C(F)(F)F)cc2Cl)cc1F`, which “activity, negative = inhibition” value is on record?
The value was 41.7%.

With `CCCCC/C=C\C/C=C\C/C=C\C/C=C\CCCC(=O)NCC(=O)O` as the compound, how does the “activity, negative = inhibition” value read?
Its value is -3.49% [at 42.5 µM].

Which “activity, negative = inhibition” value does the source give for `O=P(Cl)(Cl)Cl` here?
The value was -11.6%.

How did the “activity, negative = inhibition” value turn out when `CC(C)c1c(CN(C)C(C)Cc2ccccc2)n(C)n(-c2ccccc2)c1=O` (stereo not given) was run?
The value was 74.2% [at 42.5 µM].

Which “activity, negative = inhibition” value does the source give for `CC(C)(C)c1ccc(OP(=O)(Oc2ccccc2)Oc2ccccc2)cc1` here?
Its value is 37.7%.

How did the Potency turn out when `CCC(OC(C)=O)C(CC(C)NC)(c1ccccc1)c1ccccc1` (stereo not given) was run?
Its Potency is 69.2 µM (active).

How did the “activity, negative = inhibition” value turn out when `O=c1[nH]c2cc(Cl)ccc2n1C1CCNCC1` was run?
Its value is -9.07% [at 42.5 µM].

How did the “activity, negative = inhibition” value turn out when `C=CCBr` was run?
Its value is -14%.

`CCC1(CC)C(=O)N=C(O)NC1=O` was tested. Which “activity, negative = inhibition” value did it give?
The value was -11.7%.

`CCCCC(CC)COC(=O)c1ccccc1C(=O)OCC(CC)CCCC` (stereo not given) was tested. Which “activity, negative = inhibition” value did it give?
Its value is 61.7%.

With `CN1C(=O)[C@@H](NC(=O)c2cc3ccccc3[nH]2)N=C(c2ccccc2)c2ccccc21` as the compound, how does the “activity, negative = inhibition” value read?
Its value is -11.3% [at 42.5 µM].

`CC1CN1` (stereo not given) was tested. Which “activity, negative = inhibition” value did it give?
The value was 6.07%.

Which “activity, negative = inhibition” value does the source give for `CSC(=O)c1c(C(F)F)nc(C(F)(F)F)c(C(=O)SC)c1CC(C)C` here?
The value was 17.9%.

Which Potency does the source give for `N#Cc1sc2c(=O)c3ccccc3c(=O)c=2sc1C#N` here?
Its Potency is 8.63 µM (active).

`CN1C2CCC(C)(C)C1CC(OC(=O)C(O)(c1cccs1)c1cccs1)C2` (stereo not given) was tested. Which “activity, negative = inhibition” value did it give?
The value was -12.8% [at 42.5 µM].

For `Cc1cccc(Cc2cnc[nH]2)c1C`, which “activity, negative = inhibition” value is on record?
Its value is 21.8% [at 42.5 µM].

For `CCC[CH2][Sn]([CH2]CCC)([CH2]CCC)[CH2]CCC`, which Potency is on record?
The Potency was 9.69 µM (active).

How did the “activity, negative = inhibition” value turn out when `Oc1cc(Cl)cc(Cl)c1` was run?
Its value is 63.5%.

With `Clc1cc(Cl)c(-c2cc(Cl)c(Cl)cc2Cl)cc1Cl` as the compound, how does the “activity, negative = inhibition” value read?
Its value is 19.9% [at 42.5 µM].

`Cc1c([N+](=O)[O-])cc2c(c1[N+](=O)[O-])C(C)(C)CC2(C)C` was tested. Which “activity, negative = inhibition” value did it give?
The value was 64.5%.

With `O=[N+]([O-])c1cc(C(F)(F)F)c(Cl)c([N+](=O)[O-])c1Nc1ncc(C(F)(F)F)cc1Cl` as the compound, how does the Potency read?
Its Potency is 13.7 µM (active).

With `Cc1c([N+](=O)[O-])c(C)c([N+](=O)[O-])c(C(C)(C)C)c1[N+](=O)[O-]` as the compound, how does the “activity, negative = inhibition” value read?
Its value is -1.1%.

With `[O]=[Cr][O][Cr]=[O]` as the compound, how does the “activity, negative = inhibition” value read?
Its value is -1.88%.

`CCCCc1ccccc1` was tested. Which “activity, negative = inhibition” value did it give?
Its value is -9.84%.

With `CO/N=C(\C(=O)OC)c1ccccc1CO/N=C(\C)c1cccc(C(F)(F)F)c1` as the compound, how does the “activity, negative = inhibition” value read?
The value was 47%.

For `O=[N+]([O-])c1ccc(Cl)c(Cl)c1Cl`, which “activity, negative = inhibition” value is on record?
Its value is 39.1%.

`CCc1cccc(C)c1N(C(=O)CCl)[C@@H](C)COC` was tested. Which “activity, negative = inhibition” value did it give?
Its value is 80.5%.

`C=CCOC(=O)c1ccccc1N` was tested. Which “activity, negative = inhibition” value did it give?
The value was 27.9%.

From PubChem BioAssay (Tox21)
